Assay results from the supplement of paper PMC13380429.

Tests used:
[1] = test system: Vero E6 infected with SARS-CoV-2; assay: morphology score (similarity to uninfected cells); higher = more like uninfected cells; settings: 24 h
[2] = test system: Vero E6 infected with SARS-CoV-2; assay: SARS-CoV-2 infection rate relative to infected DMSO; higher = more infection, active = 60 or less; settings: 24 h

SMILES	morphology score [1]	SARS-CoV-2 infection rate [2]
Oc1ccc(-c2nc(-c3ccc(F)cc3)c(-c3ccncc3)[nH]2)cc1 (10 µM)	0.313	71% (inactive)
Cc1cc(-n2c(=O)[nH]c(=O)n(C)c2=O)ccc1Oc1ccc(SC(F)(F)F)cc1 [toltrazuril] (10 µM)	0.184	107% (inactive)
CCN[C@@H](C)Cc1cccc(C(F)(F)F)c1 [dexfenfluramine] (10 µM)	-0.224	112% (inactive)
O=C(O)CCc1ccc(NCc2cccc3c2CCCN3CCOc2ccccc2)cc1F (10 µM)	-0.0144	110% (inactive)
CC(C)c1cc(C(=O)N2Cc3ccc(CN4CCN(C)CC4)cc3C2)c(O)cc1O (10 µM)	0.185	118% (inactive)
NC(=O)c1cnc(N[C@@H]2CCCC[C@@H]2N)nc1Nc1cccc(-n2nccn2)c1 (10 µM)	0.582	17.5% (active)
COc1c2ccoc2cc2oc(=O)ccc12 [bergapten] (10 µM)	0.0727	108% (inactive)
CC[C@H]1OC(=O)[C@H](C)[C@@H](O[C@H]2C[C@@](C)(OC)[C@@H](O)[C@H](C)O2)[C@H](C)[C@@H](O[C@@H]2O[C@H](C)C[C@H](N(C)C)[C@H]2O)[C@](C)(O)C[C@@H](C)C(=O)[C@H](C)[C@@H](O)[C@]1(C)O [erythromycin] (10 µM)	-0.171	102% (inactive)
OC[C@H]1O[C@@H](Oc2cc(O)cc(/C=C/c3ccc(O)cc3)c2)[C@H](O)[C@@H](O)[C@@H]1O [polydatin] (10 µM)	0.0104	104% (inactive)
NS(=O)(=O)c1cc2c(cc1Cl)NCNS2(=O)=O [hydrochlorothiazide] (10 µM)	0.0281	110% (inactive)
CC(C)(N)CC12CC3CC(CC(C3)C1)C2 [somantadine] (10 µM)	0.178	96% (inactive)
Cc1cc(C2CCCCC2)n(O)c(=O)c1 [ciclopirox] (0.833333 µM)	0.0975	96.5% (inactive)
CC(C)CCNc1ncccc1C(=O)N1CCN(Cc2ccccc2)CC1 (10 µM)	-0.0116	114% (inactive)
C#CCN[C@@H]1CCc2ccccc21 [rasagiline] (10 µM)	0.0975	115% (inactive)
CNC(=O)c1cccc(NC(=O)N2CCC(Oc3ccccc3Cl)CC2)c1 (10 µM)	-0.102	114% (inactive)
CC(=O)Nc1cccc(Nc2ncnc(N3CCC(OCc4ccc(OC(F)(F)F)cc4)CC3)n2)c1C (10 µM)	0.184	110% (inactive)

SMILES	morphology score [1]	SARS-CoV-2 infection rate [2]
Nc1nc(Cl)nc2c1ncn2[C@@H]1O[C@H](CO)[C@@H](O)[C@@H]1F [clofarabine] (0.833333 µM)	0.11	94.5% (inactive)
CCNC(=O)c1n[nH]c(-c2cc(Cl)c(O)cc2O)c1-c1ccc(OC)cc1 (10 µM)	0.0403	104% (inactive)
CC(CCc1ccccc1)NCC(O)c1ccc(O)c(C(N)=O)c1 (centres undefined) [labetalol] (10 µM)	-0.119	114% (inactive)
CC(C)(C)NC[C@H](O)COc1cccc2c1CCCC2=O [levobunolol] (10 µM)	0.0302	108% (inactive)
C=CC(=O)Nc1cccc(C)c1Nc1ncc2cc(-c3c(Cl)c(OC)cc(OC)c3Cl)ccc2n1 (10 µM)	0.567	67% (inactive)
CC1CNc2c(cccc2S(=O)(=O)N[C@@H](CCCNC(=N)N)C(=O)N2CC[C@@H](C)C[C@@H]2C(=O)O)C1 (mixture of isomers) [argatroban] (10 µM)	-0.0153	115% (inactive)
c1nc2c(NC3CCCCC3)nc(Nc3ccc(N4CCOCC4)cc3)nc2[nH]1 [reversine] (10 µM)	-0.11	106% (inactive)
CN(CC[C@@H](Oc1ccc(-c2ccccc2)cc1)c1ccc(F)cc1)CC(=O)O (10 µM)	0.036	108% (inactive)
CCN1CCC(n2cc(CNc3cc(Cl)c4ncc(C#N)c(Nc5ccc(F)c(Cl)c5)c4c3)nn2)CC1 [cot-inhibitor-2] (10 µM)	0.683	40.5% (active)
NCc1cc(O)no1 [muscimol] (10 µM)	-0.00274	111% (inactive)
C[C@H]1[C@H](NC(=O)/C(=N\OC(C)(C)C(=O)O)c2csc(N)n2)C(=O)N1S(=O)(=O)O [aztreonam] (10 µM)	-0.0447	94% (inactive)
CNCc1ccc(-c2cc(-c3nc(-c4ccc(S(=O)(=O)C(C)C)cc4)cnc3N)on2)cc1 (0.833333 µM)	0.565	52% (active)
Cc1cccc(C)c1NC(=O)[C@@H](C)N [tocainide] (10 µM)	-0.0832	109% (inactive)
Cc1ncc(CSSCc2cnc(C)c(O)c2CO)c(CO)c1O [pyritinol] (10 µM)	0.0152	100% (inactive)
COc1ccc(N2CCOCC2)c2sc(NC(=O)N3CCC(C)(O)CC3)nc12 [tozadenant] (10 µM)	0.275	97% (inactive)
CC(C)(Sc1cc(C(C)(C)C)c(O)c(C(C)(C)C)c1)Sc1cc(C(C)(C)C)c(O)c(C(C)(C)C)c1 [probucol] (10 µM)	0.0913	100% (inactive)
